The source of these data is PubChem BioAssay (NCI).

The panel holds about 83,000 compounds, 20% with a hit somewhere; the sample as a whole holds those more often.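 Results are percent growth after 48 hours of single-concentration exposure. 100 means growth as in untreated cells, lower positive values show inhibition; negative values down to -100 show cell death.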 The source made the active and inactive calls. Rule for the calls: active = growth percent below 10; inactive = the rest.

In the experiment the test system is UACC-257 melanoma. Kind of experiment: NCI-60 one-dose screen, 48 h (100 = growth as untreated, 0 = no growth, -100 = all killed). Conditions: 10 µM unless noted.
As to `C=C(C)[C@@H]1CC[C@]2(C(=O)NCCNCCN)CC[C@]3(C)[C@H](CC[C@@H]4[C@@]5(C)C/C(=C/c6ccncc6)C(=O)C(C)(C)[C@@H]5CC[C@]43C)[C@@H]12`, the growth is 105% (inactive).

`CS(=O)(=O)C1=CN(CCO)C(=O)N2CCCN=C12`: the growth is 105% (inactive).

Turning to `Cc1ccc(Sc2nnc(/N=C3\C(=O)Nc4ccccc43)s2)cc1`, the growth was 94.2% (inactive).

`CCOc1nc(-c2ccccc2)cc2c(O)c(C(=O)NN)[nH]c(=O)c12`: the growth was 103% (inactive).

As for `O=C1Nc2ccc(Br)cc2/C1=N/c1n[nH]c(=S)s1`, the growth was 99.6% (inactive).

With `CCCCCCCCCCCCCCCC(N)c1ccccc1` (centres undefined), the growth is 82.6% (inactive).

Turning to `CCc1n(Cc2ccc3ccccc3c2)cc[n+]1Cc1ccc2ccccc2c1`, the growth is -38.2% (active).

With `Cc1ccc(-c2nc(N3CCNCC3)c3oc(-c4ccccc4)nc3n2)cc1`, the growth is 91.2% (inactive).

`O=C(OCc1ccc2cccc(O)c2n1)N1CCN(C(=O)c2cc3cc(F)ccc3[nH]2)CC1`: the growth was -41.4% (active).

Regarding `CN1CCN(Cc2ccc(NC(=O)c3cncc(C#Cc4cnc(N)c5ccccc45)c3)cc2C(F)(F)F)CC1`, the growth is -90.1% (active).

Consider `CO/N=C(/C)c1ccc(NC(=O)CSc2nnc(-c3ccncc3)n2-c2ccccc2)cc1`, for which the growth is 50.6% (inactive).

For `CC(=O)OC[C@]12CCC(C)(C)C[C@H]1[C@@]1(O)[C@H](O)C[C@@H]3[C@@]4(C)CCCNC(C)(C)[C@@H]4CC[C@@]3(C)[C@]1(C)CC2`, the growth was 101% (inactive).

In the case of `COc1cc(-n2cc(-c3cc(O)c(C/C=C(\C)CCC=C(C)C)c(O)c3)nn2)cc2c1O[C@]1(C)CC[C@@H](O)C(C)(C)[C@H]1C2`, the growth is 27.4% (inactive).

Regarding `CC(=O)c1cc(O)c2ccccc2c1O`, the growth is 96.5% (inactive).

For `CC[C@]12C=CCN3CC[C@@]4(c5cc(NC(=O)CCC(=O)OCc6cn(Cc7ccc(F)cc7)nn6)c(OC)cc5N(C)[C@H]4[C@@](O)(C(=O)OC)[C@@H]1OC(C)=O)[C@@H]32`, the growth was 102% (inactive).

Consider `Cc1nn(-c2ccccc2)c(Oc2ccccn2)c1-c1nc2ccccc2s1`, for which the growth is 98% (inactive).

Take `O=C(Cn1c2c(c3ccccc31)CCCC2)Nc1ccc(-c2nc3ccccc3s2)cc1`: the growth was 106% (inactive).

With `N#Cc1c(N)nnn1Cc1cc(=O)oc2c1ccc1ccccc12`, the growth was 97.7% (inactive).

As to `O=C1N[C@@H]2NC(=[N+]3CCOCC3)N[C@@H]2N1`, the growth was 109% (inactive).

In the case of `CCN1C(=O)N(CC)C2C1NN=c1s/c(=C\c3ccc(Cl)cc3Cl)c(=O)n12` (centres undefined), the growth is 68.6% (inactive).

Take `CC1=C(Nc2ccc(N3CCN(C)CC3)cc2)C(=O)c2cncnc2C1=O`: the growth is 65.6% (inactive).

With `O=c1oc2ccccc2cc1C1=NN=C(SCc2ccccc2)SC1`, the growth was 110% (inactive).

Take `O=C(O)CNC1=C(Cl)C(=O)c2ccccc2C1=O`: the growth was 91.1% (inactive).

As for `N#CC1=C(c2ccc(Cl)cc2)Nc2c(c(-c3ccc(Cl)cc3)nn2-c2ccccc2)C12C(=O)Nc1ccc(Cl)cc12` (centres undefined), the growth is 63.4% (inactive).

In the case of `C=C(C)[C@@H]1CC[C@]2(C(=O)O)CC[C@]3(C)[C@H](CC[C@@H]4[C@@]5(C)C[C@@H](Cc6cn(CCO[C@@H]7O[C@H](COC(C)=O)[C@H](OC(C)=O)[C@H](OC(C)=O)[C@H]7OC(C)=O)nn6)[C@H](O)C(C)(C)[C@@H]5CC[C@]43C)[C@@H]12`, the growth was 61.9% (inactive).

Regarding `Cc1ccc(NC(=S)NNC(=S)NNc2ccccc2)cc1C`, the growth is 98.6% (inactive).

For `CCC(C)N(c1ccc(Cl)cc1)c1nc(-c2ccc(Br)cc2)cs1` (centres undefined), the growth was 103% (inactive).

With `c1ccc(CNc2c3ccccc3nc3ccccc23)cc1`, the growth is 52.7% (inactive).

For the molecule `C=C(C)[C@@H]1CC[C@]2(C(=O)NCC#CCN3CCN(C)CC3)CC[C@]3(C)[C@H](CC[C@@H]4[C@@](C)(CCC#N)[C@H](C(=C)C)CC[C@]43C)[C@@H]12`, the growth was 56.7% (inactive).

As for `O=C1C(Cl)=C(Nc2ccc(O)cc2)C(=O)N1Cc1ccc(Cl)cc1`, the growth is 70% (inactive).

With `O=Cc1ccc([N+](=O)[O-])s1`, the growth is 97.3% (inactive).

On to `COc1cc(/C=C\c2cc(/C=C\c3ccc(O)c(OC)c3)n(C(=O)COc3ccc(Cl)cc3Cl)n2)ccc1O`, for which the growth was 41.9% (inactive).

For `CC1(c2ccccc2O)NN=C(/N=C/c2cccc([N+](=O)[O-])c2)N1C(Cc1c[nH]c2ccccc12)C(=O)O` (centres undefined), the growth was 90.6% (inactive).

On to `COC(=O)CNC(=O)[C@H](Cc1ccccc1)NCc1ccncc1`, for which the growth is 84.4% (inactive).
